Test results as given in the supplement of paper PMC6555819.

Assays:
Assay in all cases: PBM binding z-score (relative to random genomic background probes); higher = stronger binding; sequences stand for … in GC…GCGATTGACAGCGTAGAATGAAGG
[1] = test system: RARb homodimer (NR concentration 270 nM)
How it was run: (§1)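 Ligand-free nuclear receptor dimers were bound for 1 h to custom Agilent 4×180K protein-binding microarrays. Detection used antibodies against each partner (one per run). Binding z-scores rest on regression-normalized fluorescence, with random background probes as the reference.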

[2] = test system: RARg:RXRa (NR concentration 270 nM, RXRa partner concentration 90 nM)
How it was run: as §1

[3] = test system: RARg homodimer (NR concentration 270 nM)
How it was run: as §1

[4] = test system: RXRa DBDmut IVT, anti-RXR (DBD mutation: RXRa K156A/R161A, NR concentration 90 nM)
How it was run: as §1

[5] = test system: RXRa homodimer (NR concentration 180 nM)
How it was run: as §1

[6] = test system: THRa:RXRa (NR concentration 90 nM, RXRa partner concentration 90 nM)
How it was run: as §1

[7] = test system: THRa homodimer (NR concentration 90 nM)
How it was run: as §1

[8] = test system: VDR homodimer (NR concentration 270 nM)
How it was run: as §1

Sequence | PBM binding z-score [1] | PBM binding z-score [2] | PBM binding z-score [3] | PBM binding z-score [4] | PBM binding z-score [5] | PBM binding z-score [6] | PBM binding z-score [7] | PBM binding z-score [8]
ATCTCTAGGAAAAGATAGTTCAGTGAATGCAAAT | 0.679 | 0.447 | 0.556 | 0.143 | 0.0291 | 0.206 | -0.344 | 0.566
CAAACTAGGTCAAGAGGTCAAAGTCCGCTTCCCG | 5.9 | 8.2 | 8.13 | 2.89 | 8.25 | 4.44 | 2.61 | 4.47
TCTTGTAGATCATCAGGTTAAGAAAGCTGGCCAA | 0.398 | 0.0917 | -0.23 | 0.859 | 0.451 | 0.929 | 0.613 | 0.0246
CCTTACGGGTCACTCCAGATTATAGCATCGGAGT | 2.58 | 4.16 | 3.98 | 1.28 | 3.98 | 2.65 | 0.098 | 1.39
TCGAGTACGTTAGGGGCATTCAGAATGGCGTCGA | 0.267 | 0.169 | -0.0328 | 3.64 | 0.3 | 0.637 | -0.622 | 5.05
GTACCAGGGTGAATAGGTCGTTGATGAGTAGGCG | 1.54 | 2.21 | 0.988 | -0.386 | 2 | 1.21 | 0.463 | 0.626
TCTAGTTGGTCAAACGTCACACACTCGAAATGCG | 0.78 | 0.926 | 0.831 | 1.2 | 1.04 | 0.288 | 0.167 | 0.2
TCGTGTAGATCAAAGGTTAAGAAAGCCGAAGCCT | 1.47 | 1.76 | 0.92 | 0.608 | 3.14 | 1.33 | 0.108 | 0.111
CGAACGAGGGCATGCGTTGATAGCAAATGCCGAT | 0.766 | 1.03 | 1.55 | 2.39 | 0.91 | 0.988 | -0.0968 | 1.21
ACTAGCAGGCCAAGTTTGGGCCACTCAAACAAAG | 0.113 | 0.0368 | 0.111 | -0.286 | -0.539 | 0.356 | -0.681 | -0.556
CAAACTAGGTCTAAGGTCAAAGTCGAGCCAACCA | 4.24 | 4.86 | 4.08 | 2.51 | 5.24 | 4.1 | 4.5 | 3.63
TGAATAAGGTTAAAGATCAGGGAACGTGGCGTCG | 1.04 | 2.51 | 1.72 | 0.599 | 3.39 | 2.48 | 0.616 | 0.301
ATCTCTAGGTAAGGATAGTTCAGTGAATGCAAAT | 1.05 | 0.45 | 0.907 | 0.233 | -0.127 | 1.21 | 0.86 | 0.73
GCATATAGGTAATAGAAGGTGAAAGTCCGATTGT | 0.803 | 0.423 | 0.585 | 0.488 | 0.618 | 2.5 | -0.242 | 0.274
ATACCAAGGGGATCGTGAGGTCGTTGATACTAAC | 1.03 | 0.522 | 0.278 | 0.533 | 0.933 | 2.89 | 1.66 | 2.27
CCTACTGGGCCAAAGGTCACTGATTCCAATGCTC | 4.91 | 6.24 | 5.46 | 0.634 | 7.03 | 3.42 | 1.29 | 1.88
AGTCAAAGTTCAGGACGAGGTAACCTAAAGCACG | 3.52 | 4.84 | 4.86 | 2.85 | 3.15 | 3.88 | 1.92 | 2.29
